# Data taken from article PMC7862700, “An all-to-all approach to the identification of sequence-specific readers for epigenetic DNA modifications on cytosine”.
# Key:
# Test in all cases: DAPPL (digital affinity profiling via proximity ligation, sequencing); 10 mM Tris-HCl pH 7.5, 50 mM NaCl, 1 mM DTT, 4% glycerol, room temperature, 30 min; GST-TFs on glutathione beads, 16-mer random dsDNA library, 0.1% formaldehyde crosslink after washing; high values mean tight binding
# Conditions in all cases: protein: recombinant; tags: N-terminal GST; dsDNA, one strand shown
# ELK1 = molecular target: T1, ELK1 (Homo sapiens, UniProt P19419 1-428)
# T1 sequence: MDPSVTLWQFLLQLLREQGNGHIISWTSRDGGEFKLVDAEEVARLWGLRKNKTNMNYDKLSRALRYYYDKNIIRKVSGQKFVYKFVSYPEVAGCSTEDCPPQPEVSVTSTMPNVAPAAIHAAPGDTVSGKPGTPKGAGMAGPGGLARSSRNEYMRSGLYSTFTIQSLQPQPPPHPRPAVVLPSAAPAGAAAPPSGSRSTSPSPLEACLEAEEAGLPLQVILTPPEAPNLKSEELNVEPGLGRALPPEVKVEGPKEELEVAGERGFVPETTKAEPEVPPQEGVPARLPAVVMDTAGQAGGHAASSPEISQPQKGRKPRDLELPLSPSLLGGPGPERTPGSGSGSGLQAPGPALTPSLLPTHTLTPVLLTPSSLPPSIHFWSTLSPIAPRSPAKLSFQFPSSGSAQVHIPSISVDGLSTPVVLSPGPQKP
# Outline: (§1)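 Binding signal is each hexamer's read frequency for a factor divided by its frequency in the tag-only sample. The factors were GST-fused human transcription factors from yeast, captured on glutathione beads, DNA-barcoded and pooled with that sample. Pools were incubated with 200 nmole of a random double-stranded 16-mer DNA library in Tris/NaCl/DTT/glycerol buffer at room temperature for 30 min, then washed, crosslinked with 0.1% formaldehyde, proximity-ligated with BsaI/T4 ligase (1 h, 37 °C), PCR-amplified and sequenced on an Illumina NextSeq500.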
# GABPA = molecular target: T2, GABPA (Homo sapiens, UniProt Q06546 1-454)
# T2 sequence: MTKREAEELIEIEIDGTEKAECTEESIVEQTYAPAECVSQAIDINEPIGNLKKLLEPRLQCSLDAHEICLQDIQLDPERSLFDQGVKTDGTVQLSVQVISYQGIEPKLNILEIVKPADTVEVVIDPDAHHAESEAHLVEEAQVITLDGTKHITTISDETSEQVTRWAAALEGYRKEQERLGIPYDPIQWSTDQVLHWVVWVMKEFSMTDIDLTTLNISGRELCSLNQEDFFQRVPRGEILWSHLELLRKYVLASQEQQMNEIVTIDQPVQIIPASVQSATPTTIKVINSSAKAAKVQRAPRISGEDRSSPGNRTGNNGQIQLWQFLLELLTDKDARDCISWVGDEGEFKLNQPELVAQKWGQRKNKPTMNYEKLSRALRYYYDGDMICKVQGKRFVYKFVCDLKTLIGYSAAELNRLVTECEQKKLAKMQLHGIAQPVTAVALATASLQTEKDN
# Outline: as §1
# ERG = molecular target: T3, ERG (Homo sapiens, UniProt P11308 1-479)
# T3 sequence: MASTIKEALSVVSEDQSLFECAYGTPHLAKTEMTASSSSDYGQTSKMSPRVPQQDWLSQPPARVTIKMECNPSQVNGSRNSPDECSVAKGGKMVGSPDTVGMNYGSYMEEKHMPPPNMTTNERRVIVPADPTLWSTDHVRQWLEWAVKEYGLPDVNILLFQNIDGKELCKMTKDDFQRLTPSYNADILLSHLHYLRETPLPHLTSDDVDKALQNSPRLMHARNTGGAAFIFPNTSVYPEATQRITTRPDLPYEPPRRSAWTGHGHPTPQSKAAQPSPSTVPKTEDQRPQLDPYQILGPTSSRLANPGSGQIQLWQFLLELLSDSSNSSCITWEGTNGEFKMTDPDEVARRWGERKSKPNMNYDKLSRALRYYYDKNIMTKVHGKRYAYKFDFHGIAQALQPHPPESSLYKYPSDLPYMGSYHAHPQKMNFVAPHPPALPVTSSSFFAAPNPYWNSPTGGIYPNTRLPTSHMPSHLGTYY
# Outline: as §1
# EHF = molecular target: T4, EHF (Homo sapiens, UniProt Q9NZC4 1-300)
# T4 sequence: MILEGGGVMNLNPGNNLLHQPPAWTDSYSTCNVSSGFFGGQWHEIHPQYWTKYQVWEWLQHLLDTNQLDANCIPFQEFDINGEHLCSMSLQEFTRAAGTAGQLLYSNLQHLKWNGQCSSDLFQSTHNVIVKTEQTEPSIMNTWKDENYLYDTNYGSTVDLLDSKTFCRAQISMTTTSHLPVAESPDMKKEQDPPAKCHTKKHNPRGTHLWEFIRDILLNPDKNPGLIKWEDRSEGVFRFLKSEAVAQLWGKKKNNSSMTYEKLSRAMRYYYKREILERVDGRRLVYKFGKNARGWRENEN
# Outline: as §1
# FEV = molecular target: T5, FEV (Homo sapiens, UniProt Q99581 1-238)
# T5 sequence: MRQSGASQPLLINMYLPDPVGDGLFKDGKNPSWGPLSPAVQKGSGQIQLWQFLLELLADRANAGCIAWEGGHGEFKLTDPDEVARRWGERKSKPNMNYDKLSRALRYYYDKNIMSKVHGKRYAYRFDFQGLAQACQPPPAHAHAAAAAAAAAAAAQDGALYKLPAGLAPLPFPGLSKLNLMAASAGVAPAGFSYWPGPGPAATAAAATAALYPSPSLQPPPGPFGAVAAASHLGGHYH
# Outline: as §1
# ETV5 = ETV5 (Homo sapiens, UniProt P41161 1-510)
# Chain of ETV5 (P41161 whole entry): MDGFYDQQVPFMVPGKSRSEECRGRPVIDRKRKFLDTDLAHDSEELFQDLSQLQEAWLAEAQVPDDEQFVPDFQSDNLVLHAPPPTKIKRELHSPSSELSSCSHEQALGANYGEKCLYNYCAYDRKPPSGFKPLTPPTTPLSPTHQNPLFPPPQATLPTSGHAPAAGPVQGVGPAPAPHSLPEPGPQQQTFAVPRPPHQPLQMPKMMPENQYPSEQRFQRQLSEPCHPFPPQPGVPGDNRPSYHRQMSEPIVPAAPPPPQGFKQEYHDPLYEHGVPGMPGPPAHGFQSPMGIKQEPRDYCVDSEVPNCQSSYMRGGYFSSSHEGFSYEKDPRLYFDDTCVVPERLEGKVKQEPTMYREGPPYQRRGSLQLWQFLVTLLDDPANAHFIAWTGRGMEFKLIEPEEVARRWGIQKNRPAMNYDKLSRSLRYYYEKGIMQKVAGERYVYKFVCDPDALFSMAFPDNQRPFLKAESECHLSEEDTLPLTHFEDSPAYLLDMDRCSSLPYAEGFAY
# Outline: as §1
# ELF4 = ELF4 (Homo sapiens, UniProt Q99607 1-663)
# Chain of ELF4 (Q99607 whole entry): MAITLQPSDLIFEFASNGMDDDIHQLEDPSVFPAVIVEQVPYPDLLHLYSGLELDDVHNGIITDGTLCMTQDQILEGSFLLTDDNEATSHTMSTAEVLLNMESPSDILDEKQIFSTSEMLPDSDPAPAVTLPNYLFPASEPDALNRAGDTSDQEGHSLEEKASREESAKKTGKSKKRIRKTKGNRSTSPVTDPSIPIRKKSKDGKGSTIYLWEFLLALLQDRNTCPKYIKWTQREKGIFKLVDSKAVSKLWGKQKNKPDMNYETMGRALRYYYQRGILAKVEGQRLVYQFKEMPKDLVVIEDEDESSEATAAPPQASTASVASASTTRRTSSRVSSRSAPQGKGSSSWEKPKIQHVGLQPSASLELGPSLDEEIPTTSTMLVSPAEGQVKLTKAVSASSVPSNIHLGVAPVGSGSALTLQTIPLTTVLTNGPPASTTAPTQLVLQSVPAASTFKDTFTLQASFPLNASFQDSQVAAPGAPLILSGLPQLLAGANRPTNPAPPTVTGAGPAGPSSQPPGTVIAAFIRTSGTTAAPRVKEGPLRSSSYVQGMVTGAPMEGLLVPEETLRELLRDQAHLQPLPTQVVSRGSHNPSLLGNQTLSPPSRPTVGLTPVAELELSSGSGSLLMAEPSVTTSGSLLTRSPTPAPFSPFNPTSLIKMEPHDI
# Outline: as §1
# ELK4 = molecular target: T6, ELK4 (Homo sapiens, UniProt P28324-2 1-405)
# T6 sequence: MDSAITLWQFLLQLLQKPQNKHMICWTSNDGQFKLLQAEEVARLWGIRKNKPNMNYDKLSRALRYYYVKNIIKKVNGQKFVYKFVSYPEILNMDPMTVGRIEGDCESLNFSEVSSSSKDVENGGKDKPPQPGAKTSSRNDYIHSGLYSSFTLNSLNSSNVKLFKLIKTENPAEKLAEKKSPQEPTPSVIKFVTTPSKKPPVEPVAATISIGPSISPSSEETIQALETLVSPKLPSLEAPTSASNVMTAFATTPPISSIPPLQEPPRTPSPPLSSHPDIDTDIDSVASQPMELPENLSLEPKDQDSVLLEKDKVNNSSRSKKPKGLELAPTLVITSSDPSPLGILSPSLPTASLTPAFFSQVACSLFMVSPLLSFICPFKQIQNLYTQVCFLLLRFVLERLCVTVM
# Outline: as §1
# ETV2 = molecular target: T7, ETV2 (Homo sapiens, UniProt O00321 1-342)
# T7 sequence: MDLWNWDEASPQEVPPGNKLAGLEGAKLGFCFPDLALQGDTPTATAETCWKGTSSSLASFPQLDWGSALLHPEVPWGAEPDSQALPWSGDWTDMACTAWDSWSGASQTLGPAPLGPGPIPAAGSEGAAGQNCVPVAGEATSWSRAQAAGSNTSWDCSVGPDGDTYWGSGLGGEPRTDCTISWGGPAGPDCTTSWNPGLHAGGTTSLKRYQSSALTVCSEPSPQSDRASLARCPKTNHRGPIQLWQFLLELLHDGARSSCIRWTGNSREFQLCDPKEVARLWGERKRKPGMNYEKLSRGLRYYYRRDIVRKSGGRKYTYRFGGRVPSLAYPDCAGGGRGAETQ
# Outline: as §1
# ETV1 = ETV1 (Homo sapiens, UniProt P50549 1-477)
# Chain of ETV1 (P50549 whole entry): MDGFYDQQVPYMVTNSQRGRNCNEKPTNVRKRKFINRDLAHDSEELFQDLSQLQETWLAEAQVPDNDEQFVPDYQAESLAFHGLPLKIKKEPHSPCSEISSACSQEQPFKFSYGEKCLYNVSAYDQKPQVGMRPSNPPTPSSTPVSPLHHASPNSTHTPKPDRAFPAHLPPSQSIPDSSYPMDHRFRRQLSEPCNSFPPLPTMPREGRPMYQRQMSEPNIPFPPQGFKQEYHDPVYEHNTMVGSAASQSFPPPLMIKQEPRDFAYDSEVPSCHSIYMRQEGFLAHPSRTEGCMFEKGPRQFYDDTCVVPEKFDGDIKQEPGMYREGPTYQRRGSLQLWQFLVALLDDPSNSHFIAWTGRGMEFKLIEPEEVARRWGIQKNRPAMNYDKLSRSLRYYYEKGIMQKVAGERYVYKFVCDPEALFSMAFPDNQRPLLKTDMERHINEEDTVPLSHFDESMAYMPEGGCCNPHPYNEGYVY
# Outline: as §1
# ERF = molecular target: T8, ERF (Homo sapiens, UniProt P50548 1-548)
# T8 sequence: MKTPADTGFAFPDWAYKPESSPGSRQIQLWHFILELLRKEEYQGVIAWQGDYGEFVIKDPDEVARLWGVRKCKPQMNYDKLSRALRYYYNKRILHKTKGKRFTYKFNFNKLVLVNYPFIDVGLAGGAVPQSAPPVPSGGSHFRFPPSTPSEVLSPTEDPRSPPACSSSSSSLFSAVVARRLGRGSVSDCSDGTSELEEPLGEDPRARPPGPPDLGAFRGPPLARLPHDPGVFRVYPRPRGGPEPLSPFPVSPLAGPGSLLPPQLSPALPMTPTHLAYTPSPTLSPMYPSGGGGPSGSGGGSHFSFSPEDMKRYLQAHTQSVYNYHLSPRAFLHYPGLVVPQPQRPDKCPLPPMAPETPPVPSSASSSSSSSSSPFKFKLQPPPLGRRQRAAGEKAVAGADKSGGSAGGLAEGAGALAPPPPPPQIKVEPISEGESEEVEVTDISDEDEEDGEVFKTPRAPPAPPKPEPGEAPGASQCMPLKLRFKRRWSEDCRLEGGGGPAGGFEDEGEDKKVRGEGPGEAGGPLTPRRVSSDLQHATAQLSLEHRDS
# Outline: as §1
# ETV3L = molecular target: T9, ETV3L (Homo sapiens, UniProt Q6ZN32 1-361)
# T9 sequence: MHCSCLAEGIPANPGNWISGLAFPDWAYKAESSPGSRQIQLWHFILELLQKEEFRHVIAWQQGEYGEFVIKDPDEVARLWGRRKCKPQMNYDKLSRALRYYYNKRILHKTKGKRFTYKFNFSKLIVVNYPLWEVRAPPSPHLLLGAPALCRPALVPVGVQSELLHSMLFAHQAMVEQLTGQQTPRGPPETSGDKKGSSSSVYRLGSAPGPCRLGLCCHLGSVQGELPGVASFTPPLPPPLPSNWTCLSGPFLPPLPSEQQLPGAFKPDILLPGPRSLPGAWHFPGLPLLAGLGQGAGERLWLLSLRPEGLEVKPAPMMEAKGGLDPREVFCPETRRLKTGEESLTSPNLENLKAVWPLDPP
# Outline: as §1
# ETS2 = molecular target: T10, ETS2 (Homo sapiens, UniProt P15036 1-469)
# T10 sequence: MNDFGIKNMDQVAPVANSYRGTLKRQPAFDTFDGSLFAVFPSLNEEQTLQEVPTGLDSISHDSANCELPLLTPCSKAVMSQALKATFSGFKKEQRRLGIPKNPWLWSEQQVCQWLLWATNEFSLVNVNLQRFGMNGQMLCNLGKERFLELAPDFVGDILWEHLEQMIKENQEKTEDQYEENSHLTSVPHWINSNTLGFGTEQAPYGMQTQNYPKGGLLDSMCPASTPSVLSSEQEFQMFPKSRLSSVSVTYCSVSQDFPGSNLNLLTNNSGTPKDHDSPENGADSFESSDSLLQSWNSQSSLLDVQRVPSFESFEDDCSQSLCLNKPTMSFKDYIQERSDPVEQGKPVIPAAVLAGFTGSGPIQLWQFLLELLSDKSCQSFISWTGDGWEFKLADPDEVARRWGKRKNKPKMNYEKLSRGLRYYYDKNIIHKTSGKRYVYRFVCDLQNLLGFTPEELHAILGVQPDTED
# Outline: as §1
# SPDEF = molecular target: T11, SPDEF (Homo sapiens, UniProt O95238 1-335)
# T11 sequence: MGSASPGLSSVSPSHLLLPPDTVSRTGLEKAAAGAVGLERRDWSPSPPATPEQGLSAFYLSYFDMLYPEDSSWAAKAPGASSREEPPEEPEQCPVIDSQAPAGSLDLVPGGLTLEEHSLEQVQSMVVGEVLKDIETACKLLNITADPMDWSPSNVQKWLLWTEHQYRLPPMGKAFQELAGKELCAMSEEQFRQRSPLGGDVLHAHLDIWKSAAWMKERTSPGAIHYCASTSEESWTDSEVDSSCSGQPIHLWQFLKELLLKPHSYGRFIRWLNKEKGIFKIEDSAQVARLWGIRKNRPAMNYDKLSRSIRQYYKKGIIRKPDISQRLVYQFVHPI
# Outline: as §1
# ETV7 = molecular target: T12, ETV7 (Homo sapiens, UniProt Q9Y603 1-341)
# T12 sequence: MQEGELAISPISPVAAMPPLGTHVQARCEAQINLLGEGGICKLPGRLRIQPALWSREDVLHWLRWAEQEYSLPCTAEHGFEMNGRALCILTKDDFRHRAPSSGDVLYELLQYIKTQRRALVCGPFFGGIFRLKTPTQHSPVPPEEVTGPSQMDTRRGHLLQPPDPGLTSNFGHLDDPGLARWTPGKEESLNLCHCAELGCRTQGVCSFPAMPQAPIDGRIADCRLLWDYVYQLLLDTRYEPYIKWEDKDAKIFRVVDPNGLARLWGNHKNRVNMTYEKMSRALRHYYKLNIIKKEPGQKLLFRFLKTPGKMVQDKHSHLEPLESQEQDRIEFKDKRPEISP
# Outline: as §1
# ETV3 = molecular target: T13, ETV3 (Homo sapiens, UniProt P41162-2 1-143)
# T13 sequence: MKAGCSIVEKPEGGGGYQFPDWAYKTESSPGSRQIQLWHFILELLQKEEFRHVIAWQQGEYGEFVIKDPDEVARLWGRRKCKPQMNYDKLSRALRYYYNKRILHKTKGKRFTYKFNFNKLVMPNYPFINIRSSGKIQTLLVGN
# Outline: as §1
sequence,measurement,setting,value
TAGGGC,binding signal,ELK1,"1.07 fold enrichment (6-mer frequency, TF over GST control)"
same,binding signal,GABPA,"1.01 fold enrichment (6-mer frequency, TF over GST control)"
same,binding signal,ERG,"1.01 fold enrichment (6-mer frequency, TF over GST control)"
same,binding signal,EHF,"1.18 fold enrichment (6-mer frequency, TF over GST control)"
same,binding signal,FEV,"1.06 fold enrichment (6-mer frequency, TF over GST control)"
same,binding signal,ETV5,"1.03 fold enrichment (6-mer frequency, TF over GST control)"
same,binding signal,ELF4,"1.03 fold enrichment (6-mer frequency, TF over GST control)"
same,binding signal,ELK4,"1.02 fold enrichment (6-mer frequency, TF over GST control)"
same,binding signal,ETV2,"1.12 fold enrichment (6-mer frequency, TF over GST control)"
same,binding signal,ETV1,"1.06 fold enrichment (6-mer frequency, TF over GST control)"
same,binding signal,ERF,"1.09 fold enrichment (6-mer frequency, TF over GST control)"
same,binding signal,ETV3L,"1.04 fold enrichment (6-mer frequency, TF over GST control)"
same,binding signal,ETS2,"1.06 fold enrichment (6-mer frequency, TF over GST control)"
same,binding signal,SPDEF,"1.01 fold enrichment (6-mer frequency, TF over GST control)"
same,binding signal,ETV7,"1.07 fold enrichment (6-mer frequency, TF over GST control)"
same,binding signal,ETV3,"1.03 fold enrichment (6-mer frequency, TF over GST control)"
